Assay outcomes: PubChem BioAssay, National Center for Advancing Translational Sciences (NCATS)
IL2 activator – IL-2 activation. actives 0.065% (n = 360,000). IL-2 activation reporter assay, cell-based qHTS; stimulated with anti-CD3/CD4/CD28 beads; in transgenic mouse T cells. activation, % (series mostly up to about 46 µM); in the data active = activation above about 50%; inconclusive = mostly about 30% to 49%
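Unstimulated transgenic mouse T cells, 750 per well, received compound and, after 60 minutes, anti-CD3/anti-CD4 bead plus anti-CD28 stimulation. EGFP and DsRed were quantified after 18 hours.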
BRCA1 expr act – increases BRCA1 expression; AID 624202; actives 1.1% (n = 380,000); MCF7-BRCA1-FFLuc reporter, luminescence, 48 h; response scale: scaled: vehicle 0%, 10 µM genistein 100%; Potency, µM (doses to about 46.1 µM), most hits filed as activators; also: nearly all actives have a fitted effect of over 80% in size
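Quantitative HTS in MCF7 cells stably reporting BRCA1 expression via firefly luciferase. Compound treatment lasts 48 h at 37 °C in phenol-red free MEM. Activation is expressed relative to genistein at 10 microM and DMSO.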
Nrf2 activator – activators of Nrf2 (ARE) signaling. AREc32 ARE-luciferase reporter (MCF7-derived line), luminescence, 24 h. Potency, µM (series often up to 46.1 µM), actives largely listed as activators. actives 0.31% (n = 410,000). AID 624171; also: nearly all actives have a fitted effect of over 65% in size
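AREc32 cells carrying an ARE-driven firefly luciferase reporter were seeded at 1000 cells/well in OPTI-MEM with 5% FBS, then exposed to compound for 24 hr at 37 deg C. Luminescence was read with Steady-Glo after 30 min at RT.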
ELG1 DNA repair – inhibitors of ELG1-dependent DNA repair in HEK293T cells. actives 2.3% (n = 330,000). HEK293T ELG1-luciferase reporter, luminescence, 16 h; DNA damage induced by 5-fluorouridine. Potency, µM (doses to about 46.1 µM), usual class: inhibitors; also: nearly all actives have a fitted effect of over 55% in size
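Quantitative HTS, concentration-response format. 2,000 cells/well co-treated with 5-fluorouridine and compound, 16 hr in 5% CO2 at 37 °C; ONE-Glo luminescence read after 30 min.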
ELG1 FLuc counter – luciferase inhibition in cell-free luciferin readout for ELG1 hits; shares compounds with ELG1 DNA repair; AID 624247; actives 3% (n = 350); Potency, µM (doses to about 46.1 µM), actives largely listed as inhibitors; cell-free firefly luciferase luminescence counter-screen, ViewLux
ELG1-Luc inh – human ELG1 repair inhibition, luciferase-tagged ELG1 confirmation; shares compounds with ELG1 DNA repair; HEK293T ELG1-luciferase levels, luminescence; cells co-treated with 5-fluorouridine; Potency, µM (top dose mostly 46.1 µM), most hits filed as inhibitors; actives 68% (n = 670); AID 624248; also: nearly all actives have a fitted effect of over 55% in size
Target sequence (Q96QE3 whole entry, looked up): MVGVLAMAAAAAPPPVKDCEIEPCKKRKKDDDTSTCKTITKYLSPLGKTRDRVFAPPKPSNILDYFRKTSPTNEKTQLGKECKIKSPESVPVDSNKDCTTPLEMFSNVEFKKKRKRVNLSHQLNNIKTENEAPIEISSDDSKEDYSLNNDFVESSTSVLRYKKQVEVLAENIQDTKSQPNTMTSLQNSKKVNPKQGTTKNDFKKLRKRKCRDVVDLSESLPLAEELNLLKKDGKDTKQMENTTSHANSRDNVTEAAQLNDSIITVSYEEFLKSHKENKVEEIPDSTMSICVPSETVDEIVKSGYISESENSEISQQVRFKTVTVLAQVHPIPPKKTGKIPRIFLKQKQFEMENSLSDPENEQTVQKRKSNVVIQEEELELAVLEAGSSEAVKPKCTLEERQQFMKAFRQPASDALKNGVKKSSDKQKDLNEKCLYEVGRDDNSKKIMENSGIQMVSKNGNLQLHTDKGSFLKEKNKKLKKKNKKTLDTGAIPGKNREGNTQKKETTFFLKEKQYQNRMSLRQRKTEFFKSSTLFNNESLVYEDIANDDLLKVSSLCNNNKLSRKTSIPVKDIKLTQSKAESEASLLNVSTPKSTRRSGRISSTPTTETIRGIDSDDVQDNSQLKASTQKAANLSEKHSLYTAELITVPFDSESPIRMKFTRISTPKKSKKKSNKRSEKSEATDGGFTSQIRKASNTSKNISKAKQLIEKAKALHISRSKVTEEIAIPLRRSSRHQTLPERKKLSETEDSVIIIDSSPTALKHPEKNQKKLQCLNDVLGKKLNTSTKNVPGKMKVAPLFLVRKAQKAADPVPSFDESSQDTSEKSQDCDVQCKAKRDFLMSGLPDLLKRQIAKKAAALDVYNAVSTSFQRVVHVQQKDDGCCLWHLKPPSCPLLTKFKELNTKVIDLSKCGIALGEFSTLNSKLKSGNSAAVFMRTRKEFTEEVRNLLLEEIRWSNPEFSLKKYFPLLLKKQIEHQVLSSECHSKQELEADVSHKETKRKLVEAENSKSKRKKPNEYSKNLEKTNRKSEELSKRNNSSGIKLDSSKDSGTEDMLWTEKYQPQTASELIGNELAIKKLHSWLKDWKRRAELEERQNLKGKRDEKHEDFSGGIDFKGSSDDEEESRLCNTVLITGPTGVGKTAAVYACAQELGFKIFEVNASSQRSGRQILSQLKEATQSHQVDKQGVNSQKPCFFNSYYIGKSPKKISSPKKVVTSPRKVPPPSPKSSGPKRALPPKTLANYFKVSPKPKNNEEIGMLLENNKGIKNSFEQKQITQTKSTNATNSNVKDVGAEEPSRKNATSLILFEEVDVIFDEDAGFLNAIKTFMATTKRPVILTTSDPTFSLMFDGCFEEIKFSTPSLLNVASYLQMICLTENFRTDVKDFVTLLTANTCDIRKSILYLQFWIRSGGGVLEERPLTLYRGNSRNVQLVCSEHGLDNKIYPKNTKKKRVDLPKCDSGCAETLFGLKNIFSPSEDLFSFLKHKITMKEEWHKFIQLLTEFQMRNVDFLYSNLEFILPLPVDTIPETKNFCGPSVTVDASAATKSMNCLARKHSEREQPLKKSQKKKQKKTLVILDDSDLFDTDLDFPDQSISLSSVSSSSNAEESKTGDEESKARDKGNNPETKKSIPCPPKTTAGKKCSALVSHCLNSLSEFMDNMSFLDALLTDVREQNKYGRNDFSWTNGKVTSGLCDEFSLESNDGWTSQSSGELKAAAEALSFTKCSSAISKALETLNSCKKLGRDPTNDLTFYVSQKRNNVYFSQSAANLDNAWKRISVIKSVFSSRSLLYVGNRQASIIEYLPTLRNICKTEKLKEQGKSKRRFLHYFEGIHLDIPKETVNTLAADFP
ELG1-Luc MMS – inhibits ELG1-dependent repair under MMS stimulation in HEK293T cells; shares compounds with ELG1 DNA repair; HEK293T luciferase-tagged ELG1 level, MMS stimulated; Potency, µM (doses to about 46.1 µM), actives largely listed as inhibitors; actives 53% (n = 670); AID 624249; also: nearly all actives have a fitted effect of over 60% in size
ELG1 5FU viab – confirmation of ELG1 repair inhibitors: viability with 5FU; shares compounds with ELG1 DNA repair; cell viability with 5-FU, ELG1-dependent repair; Potency, µM (highest dose often 46.1 µM), most hits filed as cytotoxic; 670 tested, under 10 active; AID 624250;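 also: ELG1-luc HEK293T cells cotreated with 5-fluorouridine at 10 µM final; viability measured 16 h after compound addition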
ELG1 MMS viab – confirmation of ELG1 repair inhibitors: viability with MMS; Potency, µM (highest dose often 46.1 µM), most hits filed as cytotoxic; Cell viability with MMS, ELG1-dependent DNA repair; shares compounds with ELG1 DNA repair; actives 33% (n = 670); AID 624251;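 also: ELG1-luc HEK293T cells co-treated with 10 µM MMS; viability read 16 h after compound addition; nearly all actives have a fitted effect of over 60% in size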
Cell viab unstim – unstimulated viability counter-screen for ELG1 repair hits | shares compounds with ELG1 DNA repair | cell viability counter-screen, unstimulated, luminescence | Potency, µM (series often up to 45.9 µM), usual class: cytotoxic | actives 8% (n = 900) | AID 624252;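 also: compound exposure lasted 16 hours before reading; nearly all actives have a fitted effect of over 55% in size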
FLuc biochem – firefly luciferase inhibition counter-screen. shares compounds with ELG1 DNA repair. purified firefly luciferase, luminescence counter-screen. Potency, µM (series often up to 57.5 µM), actives largely listed as inhibitors. actives 10% (n = 350)
Hits are given with their value; – = inactive; ? = inconclusive; · = not tested or not shown. Only some compounds are listed: those with a hit (about 3.1% of all), similar ones and a draw of the others. Unless noted, calls follow the shape of the dose curve; as a rule, active = well fitted curve in the direction sought with a large enough effect; inconclusive = small, poorly fitted or top-dose-only effect, or another doubt; inactive = no such curve, though single readings can be large; an effect the other way counts as inactive or inconclusive.

SMILES	IL2 activator	BRCA1 expr act	Nrf2 activator	ELG1 DNA repair	Cell viab unstim	others
COc1ccc(NC(=O)C2(c3cccs3)CCOCC2)cc1Cl	·	·	–	·	·
COc1ccc(Cl)cc1N(C)C(=O)Cn1cnc2sc(C)c(S(=O)(=O)N3CCN(c4ncccn4)CC3)c2c1=O	·	–	–	·	·
Cc1ccc(N(C)C(=O)C2CCN(S(=O)(=O)c3c(C)noc3/C=C/c3c(C)cc(C)cc3C)CC2)cc1	·	·	–	·	·
COc1ccc(-c2cc(C(=O)Nc3cc(C)ccc3O)no2)cc1	–	?	–	?	·
Cc1ccc(N(C)C(=O)c2cc(S(=O)(=O)N3CCCCC3)c[nH]2)cc1	–	–	–	3.7µM	–	ELG1-Luc inh=?;ELG1-Luc MMS=–;ELG1 5FU viab=–;ELG1 MMS viab=–
O=C(Nc1cccc(NC(=O)c2cccc([N+](=O)[O-])c2)n1)c1cccc([N+](=O)[O-])c1	–	–	–	2.1µM	?	ELG1-Luc inh=?;ELG1-Luc MMS=–;ELG1 5FU viab=–;ELG1 MMS viab=?
O=C(NC1CCCC1)C(c1ccc(F)cc1)N1CCC(O)(c2ccc(Cl)cc2)CC1 (centres undefined)	–	·	·	·	·
NC(=O)NCCC1=CCCCC1	–	–	–	–	·
CCOC(=O)C[C@@H]1OC[C@H](Cc2ccccc2)N1S(=O)(=O)c1ccc(C)cc1	–	·	·	·	·
Cc1cccc(N2CCN(C(=O)Cn3ncc4c3-c3cc(C)ccc3OC4)CC2C)c1 (centres undefined)	·	–	–	·	·
CC1CCc2nc(-c3cc4ccc(O)cc4oc3=O)sc2C1 (centres undefined)	·	?	·	·	–	ELG1 FLuc counter=–;FLuc biochem=0.18µM
COCCn1c(C(C)C)nc2oc3ccccc3c(=O)c2c1=O	–	–	–	1.4µM	–	ELG1-Luc inh=–;ELG1-Luc MMS=–;ELG1 5FU viab=–;ELG1 MMS viab=–
Cn1c(=O)oc2cc(S(=O)(=O)N3CCCC(C(=O)Nc4ccccn4)C3)ccc21 (centres undefined)	–	–	–	–	·
Cc1cc(C(=O)NNc2ccc(F)cc2)no1	–	–	–	2.9µM	–	ELG1-Luc inh=–;ELG1-Luc MMS=–;ELG1 5FU viab=–;ELG1 MMS viab=–
O=C(Nc1cc(S(=O)(=O)N2CCOCC2)ccc1N1CCCC1)c1ccccc1C(F)(F)F	–	–	–	·	·
Cc1cccn2c(CNCC3(c4ccccc4)CCCC3)c(C(=O)N3CCOCC3)nc12	–	–	–	2.9µM	?	ELG1-Luc inh=?;ELG1-Luc MMS=13µM;ELG1 5FU viab=–;ELG1 MMS viab=25µM
OCCNc1nc(-c2cccnc2)nc2ccccc12	–	–	–	–	·
COc1ccc(-c2cnc(C)o2)cc1S(=O)(=O)Nc1ccc(F)cc1F	·	–	–	·	·
Cc1nn(C)c(C)c1/C=C/C(=O)c1ccc(Cl)cc1Cl	–	–	–	4.1µM	?	ELG1-Luc inh=–;ELG1-Luc MMS=1.6µM;ELG1 5FU viab=–;ELG1 MMS viab=2.2µM
O=C(CSc1nc2cc(Cl)ccc2o1)N1CCOCC1	–	–	–	–	·
COc1ccc(CNC(=O)c2cccc(S(=O)(=O)N3CCN(c4ccc(F)cc4)CC3)c2)cc1	–	–	–	3.3µM	?	ELG1-Luc inh=14µM;ELG1-Luc MMS=16µM;ELG1 5FU viab=–;ELG1 MMS viab=13µM
Clc1ccccc1-c1nc(-c2cccnc2)no1	–	–	?	·	·
O=C(NCCS(=O)(=O)N1CCN(c2ccccc2F)CC1)C(c1ccccc1)c1ccccc1	·	·	–	·	·
